Several values for one entry are separate records, joined by “and”; a condition that tells them apart may be missing. Equal values may be shown once. Some compounds were tested as several samples or in several runs, with calls that do not always agree. Activity calls are given as the source filed them. How the source made its calls: active means hit-call score of the fitted dose curve at least 0.9, where 1 is the maximum; inactive means score below 0.9.

The experiment can be described thus: CCTE_Shafer_MEA_acute_burst_percentage_std: CCTE's Neural Acute Assay for Standard Deviation of Burst Percentage, Shafer Lab (AID 2284018).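 Further: fitted in the negative direction so actives lower burst percentage SD.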 On the procedure:
CCTE_Shafer_MEA_acute assay is conducted using Axion Biosystems 48 well microelectrode array (MEA) plates and Maestro recording system. Each well of the MEA plate contains a grid of 16 microelectrodes embedded in the culture surface. Electrically active cells, such as neurons, can be cultured over the electrodes, and electrical activity in these cells can be recorded extracellularly. The spontaneous firing of neurons is captured from each electrode on a microsecond timescale providing both temporally and spatially precise data. […] The CCTE_Shafer_MEA_acute assay uses primary cultures of rat cortical neurons. As these cultures mature over time, neural networks develop functional activity and form cohesive networks in which electrical activity can be highly coordinated. Baseline 40-minute recordings are made on days post-plating 13 or 15, followed by a secondary 40-minute recording after chemical exposure.CCTE_Shafer_MEA_acute_burst_percentage_std is a component of the CCTE_Shafer_MEA_acute assay. It measures the percentage of spikes (action potential firing) in a single-electrode burst (temporally-clustered groups of spikes) as the number of spikes in bursts divided by the total number of spikes during a recording in a microelectrode array (MEA) using Axion Biosystems Maestro 768 channel amplifier with the AxIS adaptive spike detector. The standard deviation of the burst percentages across electrodes is calculated to report a well-level value. The recordings before and after chemical treatment are used to calculate a percent change in the standard deviation of the burst percentage in each well.Data from the assay component CCTE_Shafer_MEA_acute_burst_percentage_std was analyzed into 1 assay endpoint. This assay endpoint, CCTE_Shafer_MEA_acute_burst_percentage_std, was analyzed in the negative analysis fitting direction relative to DMSO as the negative control and baseline of activity. Using a type of functional reporter, gain or loss-of-signal activity can be used to understand electrical activity.
Spontaneous activity in the cortical cultures was recorded using an Axion Biosystems Maestro 768 channel amplifier and Axion Integrated Studios (AxIS) v1.8 (or later) software. The amplifier recorded from all channels simultaneously (gain = 1200 x; sampling rate = 12.5 kHz/channel): raw signals were filtered with a Butterworth band-pass filter (300-5000 Hz), which filters out slower local field potentials leaving only fast potentials, i.e., "spikes", arising from extracellular currents associated with action potentials (Pine 2006; Wheeler and Nam 2011). On-line spike detection of filtered signals was conducted with the AxIS adaptive spike detector, using a threshold of 8x the root mean squared (rms) noise on each channel. Any electrodes with rms noise levels greater than 5 uV were grounded (e.g., no data were recorded). Once grounded, an electrode was grounded for the duration of the experiment. All recordings were conducted at 37 C. Wells were deemed usable if on the day of the exposure >/= 10 electrodes were active (defined as >/= 5 spikes/min). On DIV 13 or 15, a minimum of three wells from one cortical culture preparation were treated with each compound (0.03-40 uM). Prior to recording baseline activity, each mwMEA plate was placed in the Maestro at 37 C and allowed to sit for 20 min while firing rates stabilized. Baseline activity (40 min) was recorded before the addition of each compound. An additional 40 min of spontaneous activity was recorded in the presence of each compound. Changes in network parameters relative to baseline were assessed following compound treatment.
Take `O=C(O)c1cc(Oc2ccc(C(F)(F)F)cc2Cl)ccc1[N+](=O)[O-]`: the molecule was called inactive.

As for `CCc1cccc(C)c1N(C(=O)CCl)C(C)COC` (stereo not given), the call was inactive.

As for `CCc1cnc(C2=NC(C)(C(C)C)C(=O)N2)c(C(=O)O)c1` (stereo not given), the outcome was inactive.

Broadly, the AC50 is the concentration at which the activity in the assay is half-maximal. In the case of `CC(COc1ccc(Oc2ccccc2)cc1)Oc1ccccn1` (stereo not given), the AC50 was 20 µM (active).

For `FC(F)C(F)(F)OCC(Cn1cncn1)c1ccc(Cl)cc1Cl` (stereo not given), the outcome was inactive.

`CCOP(=O)(NC(C)C)Oc1ccc(SC)c(C)c1` (stereo not given): the molecule was classed as inactive.

As to `CN(C)NC(=O)CCC(=O)O`, the outcome was inactive.

With `CCOP(=S)(OCC)SCCSCC`, the result was inactive.

Consider `CN1COCN(Cc2cnc(Cl)s2)C1=N[N+](=O)[O-]`, for which the molecule was called inactive.

On to `Nc1c(Cl)cc([N+](=O)[O-])cc1Cl`, for which the AC50 is 26.9 µM (active).

With `CC(C)[C@H](C(=O)O[C@H](C#N)c1cccc(Oc2ccccc2)c1)c1ccc(Cl)cc1`, the outcome was inactive.

`CC(C)=CC1C(C(=O)OCN2C(=O)C3=C(CCCC3)C2=O)C1(C)C` (stereo not given): the AC50 was 26.1 µM (active).

`CN(C)[C@@H]1C(=O)C(C(N)=O)=C(O)[C@@]2(O)C(=O)C3=C(O)c4c(O)cccc4[C@@](C)(O)[C@H]3[C@H](O)[C@@H]12`: the call was inactive.

`CCOC(=O)CC(SP(=O)(OC)OC)C(=O)OCC` (stereo not given): the molecule was classed as inactive.

Turning to `CC[C@H](C)[C@H]1O[C@]2(C=C[C@@H]1C)C[C@@H]1C[C@@H](C/C=C(\C)[C@@H](O[C@H]3C[C@H](OC)[C@@H](O[C@H]4C[C@H](OC)[C@@H](NC)[C@H](C)O4)[C@H](C)O3)[C@@H](C)/C=C/C=C3\CO[C@@H]4[C@H](O)C(C)=C[C@@H](C(=O)O1)[C@]34O)O2`, the AC50 was 48.5 nM (active) and 2.98 µM (active).

With `Cc1ccn2nc(S(=O)(=O)Nc3c(F)cccc3F)nc2n1`, the outcome was inactive.

Turning to `COc1cc(OC)nc(Sc2cccc(Cl)c2C(=O)O)n1`, the outcome was inactive.

Take `CCOP(=S)(OCC)Oc1ccc2c(C)c(Cl)c(=O)oc2c1`: the molecule was classed as inactive.

As to `O=[N+]([O-])c1cc(C(F)(F)F)c(Cl)c([N+](=O)[O-])c1Nc1ncc(C(F)(F)F)cc1Cl`, the call was inactive.

Take `C=C(C)[C@H]1Cc2c(ccc3c2O[C@@H]2COc4cc(OC)c(OC)cc4[C@@H]2C3=O)O1`: the AC50 is 30.3 µM (active).

Take `COP(=O)(NC(C)=O)SC` (stereo not given): the AC50 is 4.26 µM (active) and the call was inactive.

Regarding `CCOP(=S)(Oc1cnc(C(C)(C)C)nc1)OC(C)C` (stereo not given), the outcome was inactive.

For `C#CCC1=C(C)C(OC(=O)C2C(C=C(C)C)C2(C)C)CC1=O` (stereo not given), the AC50 was 19.9 µM (active).

With `COP(=O)(OC)C(O)C(Cl)(Cl)Cl` (stereo not given), the molecule was called inactive.

Take `CC(=NC#N)N(C)Cc1ccc(Cl)nc1`: the molecule was called inactive.

For the molecule `C[N+]1(C)CCCCC1`, the outcome was inactive.

Take `C[Si](Cn1cncn1)(c1ccc(F)cc1)c1ccc(F)cc1`: the AC50 is 4.31 µM (active).

For the molecule `CC(C)N(C(=O)SCC(Cl)=C(Cl)Cl)C(C)C`, the AC50 was 20 µM (active) and 7.81 µM (active).

For the molecule `N#CSCSC#N`, the molecule was classed as inactive.

Take `CSC1=N[C@@](C)(c2ccccc2)C(=O)N1Nc1ccccc1`: the AC50 was 37.7 µM (active) and 26.1 µM (active).

As for `CCCOCC(=Nc1ccc(Cl)cc1C(F)(F)F)n1ccnc1`, the call was inactive.

As to `CON=C(C(=O)OC)c1ccccc1CON=C(C)c1cccc(C(F)(F)F)c1`, the call was inactive.

Consider `CC1=NNC(=O)N(/N=C/c2cccnc2)C1`, for which the molecule was classed as inactive.

On to `CNC(=O)ON=C(SC)C(=O)N(C)C`, for which the molecule was called inactive.

For the origin of these results see PubChem BioAssay (EPA / NIEHS).
